The record followed here is ChEMBL document CHEMBL2218924, “A broad activity screen in support of a chemogenomic map for kinase signalling research and drug discovery” (Biochem J, 2013).

Assay [1] concerns the target Serine/threonine-protein kinase MRCK beta (Homo sapiens) (UniProt Q9Y5S2). The following applies: at 1 µM.
Assay [2] has the same target. The note with it: at 10 µM.
For assay [3], the target named is Ribosomal protein S6 kinase alpha-5 (Homo sapiens) (UniProt O75582). The following applies: at 1 µM.
Assay [4] shares this target. The following applies: at 10 µM.
In assay [5] the target is Ribosomal protein S6 kinase alpha-4 (Homo sapiens) (UniProt O75676). The following applies: at 1 µM.
The target is the same in assay [6]. The note with it: at 10 µM.
Assay [7] has as its target SRSF protein kinase 3 (Homo sapiens) (UniProt Q9UPE1). The note with it: at 1 µM.
The target is the same in assay [8]. The following applies: at 10 µM.
The target in assay [9] is T1, Serine/threonine-protein kinase 4 (Homo sapiens) (UniProt Q13043).
T1 sequence (whole entry): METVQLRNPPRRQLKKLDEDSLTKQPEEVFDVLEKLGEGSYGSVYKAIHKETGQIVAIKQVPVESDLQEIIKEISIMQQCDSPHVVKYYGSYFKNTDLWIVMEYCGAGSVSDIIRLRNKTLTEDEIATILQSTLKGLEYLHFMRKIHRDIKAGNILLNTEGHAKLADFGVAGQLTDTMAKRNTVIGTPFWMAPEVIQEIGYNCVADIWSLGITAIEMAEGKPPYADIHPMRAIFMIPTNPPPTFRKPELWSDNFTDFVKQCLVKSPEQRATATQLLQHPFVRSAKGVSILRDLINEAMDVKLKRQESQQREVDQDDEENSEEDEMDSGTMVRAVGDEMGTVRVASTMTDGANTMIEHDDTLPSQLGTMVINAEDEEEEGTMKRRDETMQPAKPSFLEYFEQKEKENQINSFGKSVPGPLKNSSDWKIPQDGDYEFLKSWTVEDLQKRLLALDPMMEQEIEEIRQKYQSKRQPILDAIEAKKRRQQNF
The note with it: at 1 µM.

The target of assay [10] is T1, Serine/threonine-protein kinase 4 (Homo sapiens). The note with it: at 10 µM.

The structures appear in SMILES notation.

Sequence of Ribosomal protein S6 kinase alpha-4 (Homo sapiens) (O75676 whole entry, looked up): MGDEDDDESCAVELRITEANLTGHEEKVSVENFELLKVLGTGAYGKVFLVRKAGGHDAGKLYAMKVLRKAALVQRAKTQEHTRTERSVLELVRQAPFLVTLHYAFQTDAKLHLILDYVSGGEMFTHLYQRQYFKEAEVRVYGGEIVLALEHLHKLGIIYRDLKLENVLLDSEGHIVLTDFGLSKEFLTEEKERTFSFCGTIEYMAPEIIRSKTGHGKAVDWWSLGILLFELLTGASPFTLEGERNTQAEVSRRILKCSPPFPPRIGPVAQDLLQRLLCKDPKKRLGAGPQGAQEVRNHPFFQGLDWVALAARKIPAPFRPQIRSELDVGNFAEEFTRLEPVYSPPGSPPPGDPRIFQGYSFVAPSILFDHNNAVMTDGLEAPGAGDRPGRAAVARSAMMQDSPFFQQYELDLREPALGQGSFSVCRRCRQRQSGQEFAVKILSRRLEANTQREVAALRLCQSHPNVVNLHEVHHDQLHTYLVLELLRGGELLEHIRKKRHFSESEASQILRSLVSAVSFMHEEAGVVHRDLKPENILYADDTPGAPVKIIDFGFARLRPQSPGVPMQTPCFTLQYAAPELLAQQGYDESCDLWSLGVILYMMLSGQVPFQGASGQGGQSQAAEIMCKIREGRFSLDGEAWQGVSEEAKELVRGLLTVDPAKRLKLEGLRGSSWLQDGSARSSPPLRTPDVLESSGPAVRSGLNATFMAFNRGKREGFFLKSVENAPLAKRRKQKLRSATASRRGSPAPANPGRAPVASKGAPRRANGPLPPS
Sequence of Ribosomal protein S6 kinase alpha-5 (Homo sapiens) (O75582 whole entry, looked up): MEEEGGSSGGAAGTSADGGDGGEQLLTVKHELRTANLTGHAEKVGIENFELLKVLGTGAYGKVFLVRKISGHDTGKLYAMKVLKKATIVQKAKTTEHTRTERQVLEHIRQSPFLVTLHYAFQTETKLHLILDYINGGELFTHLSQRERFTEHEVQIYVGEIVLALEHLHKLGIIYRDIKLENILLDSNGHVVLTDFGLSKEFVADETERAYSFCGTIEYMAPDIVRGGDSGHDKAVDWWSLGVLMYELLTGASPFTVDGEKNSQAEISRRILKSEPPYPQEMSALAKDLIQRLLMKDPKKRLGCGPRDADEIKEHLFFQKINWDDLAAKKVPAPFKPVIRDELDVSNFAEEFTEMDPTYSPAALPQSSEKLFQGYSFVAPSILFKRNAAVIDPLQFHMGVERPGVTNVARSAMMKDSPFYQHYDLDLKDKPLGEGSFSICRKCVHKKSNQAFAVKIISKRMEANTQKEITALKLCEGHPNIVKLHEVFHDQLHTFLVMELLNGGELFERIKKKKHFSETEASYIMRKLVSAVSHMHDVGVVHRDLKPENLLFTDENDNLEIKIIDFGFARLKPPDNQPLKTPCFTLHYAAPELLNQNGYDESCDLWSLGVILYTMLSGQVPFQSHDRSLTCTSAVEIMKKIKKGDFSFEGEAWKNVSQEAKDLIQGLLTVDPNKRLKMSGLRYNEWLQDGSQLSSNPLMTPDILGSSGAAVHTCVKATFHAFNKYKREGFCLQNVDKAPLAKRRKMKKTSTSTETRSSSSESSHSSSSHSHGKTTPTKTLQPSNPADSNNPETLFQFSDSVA
Sequence of SRSF protein kinase 3 (Homo sapiens) (Q9UPE1 whole entry): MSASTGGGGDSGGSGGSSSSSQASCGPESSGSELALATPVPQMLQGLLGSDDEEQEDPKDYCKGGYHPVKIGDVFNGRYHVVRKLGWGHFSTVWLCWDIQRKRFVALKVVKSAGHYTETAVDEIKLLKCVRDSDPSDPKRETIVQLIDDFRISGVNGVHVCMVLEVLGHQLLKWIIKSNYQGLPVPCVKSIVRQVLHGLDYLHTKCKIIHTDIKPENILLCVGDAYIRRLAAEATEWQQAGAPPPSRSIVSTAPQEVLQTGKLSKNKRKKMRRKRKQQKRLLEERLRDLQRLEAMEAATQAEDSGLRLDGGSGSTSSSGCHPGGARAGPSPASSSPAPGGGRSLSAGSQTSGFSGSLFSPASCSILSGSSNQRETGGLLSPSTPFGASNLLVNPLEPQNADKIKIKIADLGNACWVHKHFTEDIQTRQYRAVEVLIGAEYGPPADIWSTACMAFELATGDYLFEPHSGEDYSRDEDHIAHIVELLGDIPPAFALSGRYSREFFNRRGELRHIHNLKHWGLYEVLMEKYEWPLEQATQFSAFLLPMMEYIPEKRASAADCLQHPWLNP
Sequence of Serine/threonine-protein kinase MRCK beta (Homo sapiens) (Q9Y5S2 whole entry): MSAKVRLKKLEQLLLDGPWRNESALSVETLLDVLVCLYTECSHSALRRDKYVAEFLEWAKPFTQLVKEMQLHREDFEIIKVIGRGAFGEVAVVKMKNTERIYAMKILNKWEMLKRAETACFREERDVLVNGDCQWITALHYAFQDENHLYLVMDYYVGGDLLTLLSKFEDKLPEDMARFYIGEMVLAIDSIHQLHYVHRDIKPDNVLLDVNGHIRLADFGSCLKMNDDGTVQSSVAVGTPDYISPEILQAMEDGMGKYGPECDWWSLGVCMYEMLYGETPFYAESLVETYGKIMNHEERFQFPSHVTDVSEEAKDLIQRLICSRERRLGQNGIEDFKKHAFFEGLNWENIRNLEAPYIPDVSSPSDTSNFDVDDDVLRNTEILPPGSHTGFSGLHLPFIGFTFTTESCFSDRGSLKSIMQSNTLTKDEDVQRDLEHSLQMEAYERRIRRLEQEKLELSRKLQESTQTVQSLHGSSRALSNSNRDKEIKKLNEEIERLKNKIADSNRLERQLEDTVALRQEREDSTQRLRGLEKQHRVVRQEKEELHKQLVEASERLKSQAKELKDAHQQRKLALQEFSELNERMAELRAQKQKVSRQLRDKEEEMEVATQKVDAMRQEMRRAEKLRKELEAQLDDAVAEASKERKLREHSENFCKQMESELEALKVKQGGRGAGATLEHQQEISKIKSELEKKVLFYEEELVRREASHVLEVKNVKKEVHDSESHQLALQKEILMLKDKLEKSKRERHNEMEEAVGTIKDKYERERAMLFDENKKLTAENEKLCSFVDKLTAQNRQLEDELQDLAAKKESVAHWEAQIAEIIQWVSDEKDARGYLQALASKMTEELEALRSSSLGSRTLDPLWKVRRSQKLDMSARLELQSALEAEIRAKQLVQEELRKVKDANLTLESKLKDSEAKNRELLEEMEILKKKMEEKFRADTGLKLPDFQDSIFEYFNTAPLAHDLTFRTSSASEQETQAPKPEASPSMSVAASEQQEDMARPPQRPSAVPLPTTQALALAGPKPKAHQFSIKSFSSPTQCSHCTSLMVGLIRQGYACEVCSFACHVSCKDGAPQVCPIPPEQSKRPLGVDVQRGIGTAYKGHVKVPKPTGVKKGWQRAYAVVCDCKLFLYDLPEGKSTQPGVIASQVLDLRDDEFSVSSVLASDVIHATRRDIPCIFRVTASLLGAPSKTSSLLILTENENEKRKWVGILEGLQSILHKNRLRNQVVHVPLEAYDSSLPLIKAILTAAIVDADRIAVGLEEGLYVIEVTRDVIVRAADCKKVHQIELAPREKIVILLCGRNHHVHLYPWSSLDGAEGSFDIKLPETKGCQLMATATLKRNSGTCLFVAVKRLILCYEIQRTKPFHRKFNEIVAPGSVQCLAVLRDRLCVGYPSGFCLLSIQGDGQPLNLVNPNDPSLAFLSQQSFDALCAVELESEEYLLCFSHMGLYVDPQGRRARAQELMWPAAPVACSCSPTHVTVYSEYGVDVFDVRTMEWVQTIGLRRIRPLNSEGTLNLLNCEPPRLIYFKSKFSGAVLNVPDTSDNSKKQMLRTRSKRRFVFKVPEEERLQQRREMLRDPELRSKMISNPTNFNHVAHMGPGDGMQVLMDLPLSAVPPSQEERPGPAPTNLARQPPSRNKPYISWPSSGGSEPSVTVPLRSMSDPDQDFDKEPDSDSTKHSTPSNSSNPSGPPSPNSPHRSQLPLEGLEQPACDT

In general, residual activity refers to the signal under treatment as a percentage of the control signal. `COc1cccc(-c2cc(=O)c3ccccc3o2)c1N`: the residual activity in assay [1] turned out to be 102%; in assay [2] it was 95%; in assay [3], 104%; in [4], 117%; in assay [5], 94%; in assay [6] it was 98%. The residual activity in assay [7] was found to be 109%; in assay [8], 110%; in assay [9], 86%; in assay [10] it was 114%.
Consider `O=c1cc(-c2cccc3c2Sc2ccccc2S3)oc(N2CCOCC2)c1`, for which the residual activity worked out at 93% in assay [1]; 93% in assay [2]; 104% in assay [3]; 116% in assay [4]; 95% in assay [5]; 90% in assay [6]. Moreover, the residual activity in assay [7] worked out at 103%; in assay [8], 94%; in assay [9] it was 99%; in [10] it was 109%.
As to `O=C1Nc2ccccc2/C1=C1/Nc2ccccc2/C1=N\OCCC(O)CO` (configuration not stated), the residual activity in [3] stood at 47%; in assay [4], 10%; in assay [5], 15%; in assay [6], 2%; in assay [7], 62%; in assay [8] it was 42%. Besides, the figures for the residual activity in [9] and in [10] were 4% and -3%, respectively.
Consider `c1ccc2c(-c3ccncc3)c[nH]c2c1`, for which the residual activity in assay [1] turned out to be 94%; in assay [2], 60%; in [5], 80%; in assay [6], 54%; in assay [7], 102%; in assay [8], 80%. Besides, the residual activity was 89% in [9] and 97% in assay [10].
Take `O=C1Nc2ccc(Br)cc2/C1=C\c1cc2c([nH]1)CCCC2`: the residual activity in [1] worked out at 98%; in [3], 111%; in assay [4], 105%; in [6] it was 99%; in [7], 101%; in assay [8], 80%. Further, the residual activity was 60% in assay [9] and 75% in assay [10].
On to `Cc1nc(-c2ccccc2)c(-c2ccncc2)o1`, for which the residual activity is 105% in assay [1]; 96% in assay [2]; 99% in [3]; 94% in [4]; 103% in [5]; 77% in assay [6]. Further, the residual activity in assay [7] was 112%; in assay [8] it was 99%; in assay [10], 110%.
As for `Oc1ccc(-c2nc(-c3ccc(F)cc3)c(-c3ccncc3)[nH]2)cc1`, the residual activity in [1] came out at 105%; in assay [2] it was 92%; in [3] it was 102%; in assay [4] it was 98%; in assay [5], 77%; in assay [6], 43%. For the same compound, the residual activity turned out to be 120% in assay [7], 110% in [8], 92% in assay [9] and 113% in assay [10].
For `c1ccc(-c2n[nH]cc2-c2ccnc3ccccc23)nc1`, the residual activity amounted to 96% in assay [1]; 87% in assay [2]; 89% in [5]; 108% in [6]; 109% in assay [7]; 94% in assay [8].
In the case of `CO[C@H]1[C@@H](OC)C[C@H](C)[C@@H](OC)C2=CC(=O)C=C(NC(=O)/C(C)=C/C=C/[C@H](OC)[C@@H](OC(N)=O)/C(C)=C/[C@@H]1C)C2=O`, the residual activity in assay [1] was determined as 97%; in assay [2] it was 77%; in assay [3], 115%; in assay [4] it was 97%; in [5], 92%; in assay [6] it was 104%. Moreover, the residual activity came out at 116% in [7], 84% in assay [8], 101% in [9] and 108% in assay [10].
For `Nc1n[nH]c2nnc(-c3c(-c4ccccc4)nn4ccccc34)cc12`, the residual activity is 90% in assay [1]; 79% in assay [2]; 102% in assay [3]; 113% in assay [4]; 93% in assay [5]; 78% in assay [6]. Besides, the residual activity in assay [7] is 93%; in assay [8] it was 56%; in assay [9] it was 71%; in assay [10] it was 87%.
Take `CC(=O)c1ccc(N2CCOCC2)cc1O`: the residual activity in [1] was found to be 100%; in assay [2], 83%; in [3], 133%; in [4], 108%; in assay [5], 92%; in assay [8] it was 88%. Moreover, the residual activity in assay [9] was found to be 85%; in assay [10], 96%.
`Cc1cc2ncc(-c3ccccc3)nc2cc1C`: the residual activity in assay [1] came out at 92%; in assay [2], 88%; in assay [3], 134%; in assay [4] it was 103%; in assay [5], 92%; in [6], 103%. Also, the residual activity in assay [8] turned out to be 87%; in assay [10], 125%.
Regarding `COc1cc2ncnc(Nc3ccc(NC(=O)c4ccccc4)cc3)c2cc1OC`, the residual activity in assay [2] is 90%; in [4], 95%; in assay [5] it was 106%; in [6], 101%; in assay [8] it was 99%; in assay [10], 98%.
For the compound `Cn1nc2c3c(cccc31)C(=O)c1ccccc1-2`, the residual activity in [1] turned out to be 92%; in [2], 85%; in assay [3], 99%; in assay [4] it was 83%; in assay [5] it was 93%; in assay [6], 79%. Besides, the residual activity was determined as 98% in assay [7], 97% in [8], 72% in assay [9] and 72% in [10].
In the case of `N#Cc1cnc2cnc(NCc3cccnc3)cc2c1Nc1ccc(F)c(Cl)c1`, the residual activity was 5% in assay [5]; 2% in assay [6]; 119% in assay [7]; 99% in assay [8]; 93% in [9]; 91% in assay [10].
Regarding `N#CCCc1ccc2c(c1)-c1[nH]c3ccc([N+](=O)[O-])cc3c1CC(=O)N2`, the residual activity in assay [1] was determined as 9%; in [2] it was 6%; in assay [6], 79%; in [9], 10%; in assay [10], 6%.
On to `c1ccc(-c2n[nH]c3c2oc2ccccc23)cc1`, for which the residual activity was found to be 98% in assay [1]; 115% in [2]; 74% in [4]; 95% in assay [5]; 70% in [6]; 88% in assay [9]. In [10], the residual activity is 58%.
With `Cc1cncc2cccc(S(=O)(=O)N3CCCN(C(=O)CN)C[C@H]3C)c12`, the residual activity stood at 89% in assay [1]; 80% in assay [2]; 126% in assay [3]; 54% in [4]; 66% in assay [5]; 37% in assay [6]. Besides, the residual activity in assay [8] stood at 77%; in assay [9], 87%; in assay [10], 75%.
As to `O=C(O)c1ccc2c3c1cccc3c(=O)n1c3ccccc3nc21`, the residual activity in [1] is 93%; in assay [2], 93%; in assay [3], 98%; in assay [4] it was 93%; in assay [5], 95%; in [6] it was 84%. Also, the residual activity in assay [7] turned out to be 97%; in [8], 48%; in assay [9], 83%; in [10], 72%.
For the compound `CCN(CC)C(=O)c1ccc(Nc2nc(OCC3CCCCC3)c3nc[nH]c3n2)cc1`, the residual activity was 34% in assay [2]; 100% in assay [3]; 69% in assay [4]; 64% in assay [5]; 23% in assay [6]; 66% in assay [7]. Besides, the residual activity in [8] is 15%; in assay [9], 36%; in assay [10] it was 5%.
